Source: PubChem
Pf growth 96h – inhibits malaria parasite growth, 96 h. Potency, µM (titrated, usually from 28.7 µM), for the others: at the highest dose activity change, negative = inhibition, actives largely listed as inhibitors. 6.9% of 320,000 active. P. falciparum luciferase reporter growth, 96 h; also: % is scaled to controls: 0 for no effect and ±100 for the full control effect
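Two parasite generations (96 h, 37 C, 5% CO2) of compound exposure in infected erythrocytes (0.05% parasitemia, 2% hematocrit). Luciferase-reporter P. falciparum; decreased luminescence indicates inhibited growth, aimed at apicoplast-acting delayed death.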
VACV mCherry inh – vaccinia inhibition (mCherry reporter); Vaccinia virus mCherry reporter infection, fluorescence; Potency, µM (series often up to 36.5 µM), for the others: at the top dose activity change, negative = inhibition, most hits filed as inhibitors; 0.63% of 310,000 active; AID 720579; calls by dose curve; tested in A549 cells; also: % is scaled to controls: 0 for no effect and ±100 for the full control effect; nearly all actives have a fitted effect of over 35% in size
Pf growth 48h – inhibits P. falciparum growth in the first generation, 48 h | AID 504832 | Potency, µM (series often up to 28.7 µM), for the others: at the top dose activity change, negative = inhibition, usual class: inhibitors | P. falciparum luciferase growth in erythrocytes, 48 h | 5.9% of 310,000 active; also: % is scaled to controls: 0 for no effect and ±100 for the full control effect
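First compound was added to culture medium, then infected red cells at 0.1% parasitemia and 2% hematocrit (final). After incubation at 37 C under 5% CO2, luciferase detection reagent was dispensed and light output recorded.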
Vaccinia Venus – vaccinia inhibition (Venus reporter); Vaccinia virus Venus reporter expression, fluorescence; Potency, µM (doses to about 36.5 µM), for the others: at the highest dose activity change, negative = inhibition, hits mostly inhibitors; 0.46% of 330,000 active; AID 720580; calls by dose curve; tested in A549 cells; also: % is scaled to controls: 0 for no effect and ±100 for the full control effect; nearly all actives have a fitted effect of over 30% in size
NS1 function inh – inhibitors of influenza NS1 protein function; 0.4% of 270,000 active; Potency, µM (top dose mostly 46.1 µM), inactives show at the highest dose activity, positive = more growth; calls by dose curve; also: actives are rising curves; nearly all actives have a fitted effect of over 50% in size
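Growth recovery, yeast-based: influenza A NS1 expressed in S. cerevisiae causes slow growth, and suppressors are detected by OD600. The parent strain without NS1 is used as positive control.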
HCV inh – HCV inhibition. Huh7.5.1 HCVcc-Cre infection, luciferase reporter, 44 h. Potency, µM (titrated, usually from 41.8 µM), inactives show top-dose activity change, negative = inhibition, most hits filed as inhibitors. 3.4% of 340,000 active; also: % is scaled to controls: 0 for no effect and ±100 for the full control effect
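Cells (1,000/well) were plated 4 h before compound, then infected with HCVcc-Cre virus (~0.5 moi). After 44 h further culture, infection was read as luciferase luminescence following a 15 min substrate incubation at room temperature.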
* marks the source's active call; other numbers are inactive results; i = inactive; ? = inconclusive; / = no result shown; [ ] = remark or other dose. Compounds with a hit are over-represented: about 11% of the library has one in this group of screens. Unless noted, calls follow the shape of the dose curve; as a rule, active = well fitted inhibition curve with a large enough effect; inconclusive = small, poorly fitted or top-dose-only effect, or another doubt; inactive = no such curve, though single readings can be large or run the other way. Potency is read from the fitted curve at half-maximal effect.

SMILES	Pf growth 96h	VACV mCherry inh	Pf growth 48h	Vaccinia Venus	NS1 function inh	HCV inh
COC(=O)CC1C(C)(C)C(OC(C)=O)C2[C@H](OC(C)=O)[C@]34O[C@]2(O)[C@]1(C)C3CC[C@]1(C)C4=CC(=O)OC1c1ccoc1 (stereo partly specified)	/	-14.7%	/	?	/	/
C/C(=N\NC(=S)NCc1ccccc1)c1ccc(C(C)(C)C)cc1	?	-27.7%	9.28µM*	-29.5%	8.1%	-21.5%
Cc1cccc(/C=N/n2c(-c3ccccn3)n[nH]c2=S)c1	-18.5%	/	17.0%	/	10.1%	-0.7%
COc1ccccc1NC(=O)C1=C(C)Nc2nc(-c3ccc(N(C)C)cc3)nn2C1c1ccncc1 (stereo unspecified)	9.28µM*	/	14.7µM*	/	-2.1%	?
S=c1nc(-c2ccco2)[nH][nH]1	1.4%	/	/	-22.6%	6.6%	7.9%
CCOC(=O)Cn1c(=NC(=O)C2COc3ccccc3O2)sc2cc(S(N)(=O)=O)ccc21 (stereo unspecified)	?	i	3.7%	-20.4%	12.2%	3.4%
NC(=O)c1ccc(NC(=O)COc2cccc3c2CCNC3=O)cc1	?	i	1.3%	-11.4%	/	6.2%
CCOC(=O)CN1C(c2ccc(O)cc2)Nc2ccc(Br)cc2C1c1ccccc1 (stereo unspecified)	3.29µM*	-29.1%	?	?	-10.4%	-25.6%
O=C(COC(=O)COc1ccc2ccccc2c1)Nc1cc(C(F)(F)F)ccc1N1CCOCC1	6.2%	/	-4.7%	/	-3.6%	1.3%
CC(C)OCCCNc1nc(Cl)nc2c1cnn2C	/	-19.3%	/	-10.6%	/	-18.9%
O=[N+]([O-])c1ccc(SCc2ccco2)cc1N1CCOCC1	-10.5%	-23.2%	?	-4.1%	/	-24.4%
O=C(Nc1ccc(NC(=O)c2ccc(Cl)cc2Cl)cc1)c1ccc2c(c1)OCO2	?	-4.7%	27.0%	6.3%	1.4%	11.7%
COc1cc(NC(=O)Cc2nn(C)c(=O)c3ccccc23)cc(OC)c1	207.3%	/	?	?	-20.7%	10µM*
NC(=O)N/N=C/c1ccc([N+](=O)[O-])o1	5.36µM*	-10.9%	11.7µM*	-5.1%	/	?
O=C(NNc1c2ccccc2nc2ccccc12)C(O)c1ccccc1 (stereo unspecified)	0.415µM*	/	?	/	-42.1%	?
Cc1ccc(C)c(CN2CCC(CNC(=O)CCc3nnc4ccc(N5CCC(C)CC5)nn34)CC2)c1	?	/	?	/	2.6%	-27.6%
CCC1CN2CCc3cc(OC)c(OC)cc3C2CC1CC1c2cc(OC)c(OC)cc2CCN1C(=O)C(Cc1c[nH]c2ccccc12)NC(=O)OC(C)(C)C (stereo unspecified)	/	-11.9%	/	-25.8%	/	11.2µM*
CO/N=C/NC(=O)NOCc1ncc(C(F)(F)F)cc1Cl	/	/	0.7%	-17.4%	4.7%	7.1%
Cc1ccc(C(=O)NNC(=O)C2CCN(Cc3ccc(Cl)c(Cl)c3)CC2)cc1	79.9%	/	48.9%	-16.6%	7.5%	13.7%
CCCCOc1ccc(CSC2=NCCN2)cc1[N+](=O)[O-]	13.1µM*	?	?	-23.5%	0.4%	?
O=C(c1cc(-c2ccc(Br)cc2)nc2ccccc12)N1CCN(c2ccccc2O)CC1	5.86µM*	14.1µM*	5.86µM*	?	/	?
CCN(CC)S(=O)(=O)c1ccc(N2CCN(C)CC2)c(NC(=O)CSCC(=O)Nc2cccc(C)c2)c1	?	-7.6%	16.5µM*	-11.4%	/	-3.9%
Cc1cc(C)n(-c2cc(N3CCOCC3)nc(-c3ccccc3)n2)n1	-13.2%[5.75 µM]	-11.0%	?	-5.0%	-16.6%	?
COc1ccc(C(O)c2ccccc2OP(=O)(N(C)C)N(C)C)cc1 (stereo unspecified)	-15.9%	i	-1.1%	4.0%	6.5%	23.7%
